Sampled rows, rich in hits. Any-hit rate of the full collection: about 1.4%.
IL1B cytotox: HUVEC cytotoxicity counter-screen, IL-1B stimulated. HUVEC cell count loss, Hoechst imaging. cell count reduction, % at 2 µM. 94,000 tested, 0.41% active. AID 845;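 active means cell count reduction more than 3 SD above the screen-wide mean, cut at about 70% in these data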;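 further: normalized per plate to untreated control cells as the no-loss baseline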
NFkB transloc inh: blocks IL-1B driven NFkB nuclear translocation in HUVEC cells | HUVEC IL-1B NFkB p65 nuclear translocation imaging | inhibition, % at 2 µM | 94,000 tested, 0.43% active | AID 796;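 active means inhibition above about 30% together with a positive call from visual inspection of the well image, limit read from the data; inconclusive means inhibition above a set limit but visual check negative; inactive means inhibition not above a set limit, visual check negative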;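 further: nuclear over cytoplasmic p65 intensity ratio measured by imaging; 0% = IL-1B stimulated DMSO wells and 100% = unstimulated DMSO wells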
IL1B NFkB pot: enhances IL-1B driven NFkB nuclear translocation. activation, % at 2 µM. HUVEC IL-1B NFkB p65 nuclear translocation imaging. 94,000 tested, 0.3% active;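 active means activation above 40%, about the mean plus 3 SD, also judged a hit on visual image review; inconclusive means activation above 40% but not a hit on visual review; inactive means activation not above 40% and no visual hit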;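 further: percent activation is computed from the nuclear over cytoplasmic p65 intensity ratio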
INS promoter inh: TRM-6 insulin promoter activity inhibition | TRM-6 cells (human fetal islet line), insulin promoter-eGFP reporter, imaging; reporter expression induced with tamoxifen | inhibition, % at 2 µM | 130,000 tested, 0.9% active;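 active means inhibition above the mean plus 3 SD, with well images judged a real hit on visual review, cut at about 60% in these data, passing the limit was not always enough; inconclusive means inhibition over the cutoff but images rejected on review; inactive means inhibition not above the cutoff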
Active calls of the source: *.

Screening CCCNc1nc2c(c(=O)n(C)c(=O)n2C)n1CCc1ccccc1 returned IL1B cytotox -31, NFkB transloc inh 100* and IL1B NFkB pot -100.
`CC(C)n1c(NCc2nc3ccccc3n2C)nc2ccccc21` gave IL1B cytotox -13, NFkB transloc inh 6, IL1B NFkB pot -6 and INS promoter inh 27.
For CCCCS(=O)(=O)Nc1ccc(Cc2ccncc2)cc1 the results were IL1B cytotox -32, NFkB transloc inh 2, IL1B NFkB pot -2 and INS promoter inh -50.
CCCCNc1nnc(SCC(=O)c2c[nH]c3ccccc23)s1 was read as INS promoter inh -43.
CSc1nc(-c2ccc(Cl)cc2Cl)[nH]c(=O)c1C#N was read as INS promoter inh 79*.
Screening O=C(CCCSc1ccccc1)Nc1nc(-c2ccco2)c(-c2ccco2)s1 returned INS promoter inh 76*.
Screening CCN1CN(Cc2ccco2)CNC1=S returned INS promoter inh 45.
Screening Cn1nc(-c2ccc(N3CCN(CCO)CC3)c([N+](=O)[O-])c2)c2ccccc2c1=O returned INS promoter inh 24.
For COc1ccccc1CN1C(=O)[C@@H]2C(CCC(N)=O)NC3(C(=O)Nc4c3ccc(Cl)c4C)[C@@H]2C1=O (stereo not given in full) the results were IL1B cytotox 13, NFkB transloc inh 10, IL1B NFkB pot -10 and INS promoter inh 71*.
`O=C(Nc1ccccc1C(=O)N1CCCC1)c1ccccc1` gave IL1B cytotox -1, NFkB transloc inh 1, IL1B NFkB pot -1 and INS promoter inh -54.
`Cn1c(=O)c2[nH]c(-c3ccccc3Cl)c(O)c2n(C)c1=O` gave INS promoter inh 64*.
Screening CC(C)CNC(=O)CC(c1ccccc1)c1ccccc1 returned INS promoter inh 0.
Screening CCn1c(SCC(=O)N(C(C)C)C(C)C)nnc1-c1cc2ccccc2cc1O returned IL1B cytotox 6, NFkB transloc inh -60, IL1B NFkB pot 60* and INS promoter inh 6.
For Fc1ccc(/C=N/Nc2ncnc3nc[nH]c23)cc1F the results were INS promoter inh 60*.
Screening COc1ccc(-c2nc(SC)n(S(=O)(=O)c3ccccc3)n2)cc1 returned IL1B cytotox 6, NFkB transloc inh -4, IL1B NFkB pot 4 and INS promoter inh 90*.
`CC12CC(c3ccccc3O1)C(C(=O)N1CCOCC1)C(=O)N2` (stereo not given) gave IL1B cytotox -18, NFkB transloc inh 8, IL1B NFkB pot -8 and INS promoter inh 71*.
`O=C1c2ccccc2-c2nc3ccccc3n21` gave IL1B cytotox 0, NFkB transloc inh -13, IL1B NFkB pot 13 and INS promoter inh -74.
`Cc1ccc(C)c(/C(O)=C2/C(=O)C(=O)N(CCN3CCOCC3)C2c2ccc(C)o2)c1` (stereo not given) gave IL1B cytotox -6, NFkB transloc inh -107 and IL1B NFkB pot 107*.
C#CCn1c(-c2cccs2)nc2ccccc21 was read as INS promoter inh 93*.
`O=S(=O)(NCc1cccnc1)c1cc(Cl)ccc1Cl` gave IL1B cytotox -4, NFkB transloc inh -6 and IL1B NFkB pot 6.
`O=C(C1CCN(c2nnc(-n3cccc3)s2)CC1)N1CCOCC1` gave INS promoter inh 100*.
For COC(=O)c1ccc(-c2nc3ccccc3[nH]2)cc1 the results were INS promoter inh 64*.
CCN(CC)c1ccc(/C=N/NC(=S)NCc2ccco2)cc1 was read as INS promoter inh 100*.
Screening O=C(CSc1nnc(-c2ccco2)n1-c1ccccc1)NCc1ccco1 returned IL1B cytotox 2, NFkB transloc inh -5, IL1B NFkB pot 5 and INS promoter inh 81*.
`O=S(=O)(Nc1cccnc1Cl)c1ccc2c(c1)OCCO2` gave IL1B cytotox 0, NFkB transloc inh 10, IL1B NFkB pot -10 and INS promoter inh -5.
Screening CC(C)NC(=O)c1nc2ccccc2s1 returned IL1B cytotox 74*, NFkB transloc inh 3, IL1B NFkB pot -3 and INS promoter inh -15.
Cc1ccc(N2CCN(c3ccc(NC(=O)CCC(=O)O)cc3)CC2)cc1 was read as INS promoter inh 73*.
CC(C)C(=O)Nc1nnc(CSCc2ccccc2F)s1 was read as IL1B cytotox -6, NFkB transloc inh 54*, IL1B NFkB pot -54 and INS promoter inh 19.
`CCCCC(=O)Nc1sc2c(c1C(=O)OCC)CCC(C=O)=C2Cl` gave IL1B cytotox 60, NFkB transloc inh 88* and IL1B NFkB pot -88.
CCN(CC)c1ccc(/C=C2\NC(=O)NC2=O)cc1 was read as INS promoter inh -21.
For O=C(NNS(=O)(=O)c1cccc(Cl)c1Cl)c1cccc(S(=O)(=O)N2CCOCC2)c1 the results were INS promoter inh -67.
`Cc1sc2ncnc(NCC3CCCO3)c2c1C` (stereo not given) gave IL1B cytotox 10, NFkB transloc inh -1, IL1B NFkB pot 1 and INS promoter inh -53.
COc1ccccc1OCC(=O)NCCNC(=O)COc1ccccc1OC was read as IL1B cytotox -1, NFkB transloc inh -3 and IL1B NFkB pot 3.
Screening COc1cc(OC)c(NC(=O)c2c(-c3ccccc3)noc2C)cc1Cl returned IL1B cytotox 18, NFkB transloc inh -10, IL1B NFkB pot 10 and INS promoter inh 79*.
CCC(CC)c1nnc(NC(=O)Oc2ccccc2)s1 was read as IL1B cytotox 4, NFkB transloc inh -10, IL1B NFkB pot 10 and INS promoter inh 50.
COc1cccc(/C=N/Nc2nccnc2Cl)c1O was read as INS promoter inh 0.
Screening COc1ccccc1OCc1nc(Cc2ccc(Cl)cc2)no1 returned IL1B cytotox 3, NFkB transloc inh -42, IL1B NFkB pot 42* and INS promoter inh -5.
CCCCNC(=O)c1ccc(CS(=O)(=O)Cc2ccccc2F)o1 was read as INS promoter inh 8.
Screening Cc1cccc(NC(=O)c2ccccc2NC(=O)CCC(=O)O)c1 returned INS promoter inh 79*.
CCC(NC(=O)COc1ccc([N+](=O)[O-])cc1)c1ccccc1 (stereo not given) was read as INS promoter inh 67*.

Assay outcomes: PubChem, Columbia University Molecular Screening Center
